PubChem BioAssay AID1903 (Southern Research Specialized Biocontainment Screening …, 2009)
In all, about 310,000 compounds went through this assay and about 1,200 (0.39%) were called active. Not all results are given here. Measured potencies and affinities stand elsewhere. A number with no mark means an inactive call. The rule behind the calls is not given here.

What follows are compounds tested against Large T antigen (Simian virus 40) (UniProt P03070) (assay: TAg ATPase/helicase activity blockers – biochemical (AID 1903)). Conditions: SV40 large T antigen ATPase/helicase inhibition assay; at 20 µM; hits give high values.
Large T antigen (Simian virus 40), sequence (P03070 whole entry, looked up): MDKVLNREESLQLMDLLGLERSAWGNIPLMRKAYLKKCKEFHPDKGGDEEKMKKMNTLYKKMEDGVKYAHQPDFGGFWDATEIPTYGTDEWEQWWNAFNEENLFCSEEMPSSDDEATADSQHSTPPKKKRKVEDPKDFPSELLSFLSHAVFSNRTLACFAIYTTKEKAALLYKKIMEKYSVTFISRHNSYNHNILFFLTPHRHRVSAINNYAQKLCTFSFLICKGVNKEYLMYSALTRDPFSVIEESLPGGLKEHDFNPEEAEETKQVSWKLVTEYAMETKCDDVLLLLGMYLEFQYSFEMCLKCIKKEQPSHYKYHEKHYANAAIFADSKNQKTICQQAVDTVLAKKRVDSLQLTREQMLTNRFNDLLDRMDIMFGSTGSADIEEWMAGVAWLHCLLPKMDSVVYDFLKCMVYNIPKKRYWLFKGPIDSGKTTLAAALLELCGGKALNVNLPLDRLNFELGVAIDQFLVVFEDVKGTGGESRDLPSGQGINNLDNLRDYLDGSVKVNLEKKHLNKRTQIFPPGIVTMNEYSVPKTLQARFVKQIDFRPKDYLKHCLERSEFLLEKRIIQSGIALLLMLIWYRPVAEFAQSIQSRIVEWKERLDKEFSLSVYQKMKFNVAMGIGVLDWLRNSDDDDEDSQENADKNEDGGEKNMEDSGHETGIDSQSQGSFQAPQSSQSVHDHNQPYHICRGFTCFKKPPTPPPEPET

Compound | inhibition [%]
COC(=O)[C@@]12CCCN1[C@H](c1ccc(-c3ccc(F)cc3)cc1)[C@H]1C(=O)N(C)C(=O)[C@H]12 | 5.03
Cc1ccc(S(=O)(=O)NC(=O)N(CCC#N)Cc2ccccc2)cc1 | 10.3
CC(C)(C)/C(O)=C/c1nc2ccccc2oc1=O | 29.2
Cc1ccc(/C(O)=C/c2nc3cc(C)ccc3oc2=O)cc1 | 14.5
COc1ccc(-c2nc(NC(=O)CSCCO)sc2C)cc1 | 22.1
O=S1(=O)N=C(SCCO)c2ccccc21 | -3.68
O=C1C(O)=C(O)C(=O)c2ccccc21 | 5.58
CCOc1ccc(NC(=S)N(CCN2CCOCC2)Cc2ccc3c(c2)CCCN3CC)cc1 | 18.7
CCOC(=O)c1[nH]nc(-c2c(O)cc(C)cc2O)c1-c1csc(C)n1 | 6.85
CCCc1cc(-c2[nH]ncc2-c2ccc(C(=O)OCC)o2)c(O)cc1O | 18.2
CCCc1cc2c(=O)c(-c3cscn3)c(C(=O)OCC)oc2cc1O | 2.58
CCOC(=O)c1oc2cc(O)c(CC)cc2c(=O)c1-c1cscn1 | 7.73
CN(C)/C=C/C(=O)c1ccc(S(=O)c2ccccc2)cc1 (stereo not drawn) | 12.1
Cc1cc(/C=N\O)c(C)n1-c1ccncc1 | 7.77
Cc1cc(/C=C2\NC(=S)NC2=O)c(C)n1-c1cccnc1 | 4.58
Cc1cc(/C=C2/NC(=O)NC2=O)c(C)n1-c1ccncc1 | 6.66
Cc1cc(/C=C2/NC(=S)NC2=O)c(C)n1-c1cccnc1 | 5.09
COc1ccc2c(c1)CC/C(=C\c1ccc(OC)c(Cn3nc(C)cc3C)c1)C2=O | 10.2
CCCc1nc(-c2ccccc2)c(-c2ccc(OC)c(OC)c2)c(=O)[nH]1 | 3.66
O=C(CSc1nnc(CNC(=O)c2cccs2)o1)NC1CCCC1 | 0.7
Cc1ccc(C(=O)Cn2nnc(-c3ccccc3)n2)cc1 | 0.94
O=C(CCS(=O)(=O)c1cccs1)Nc1ccc(C(=O)NC2CCN(Cc3ccccc3)CC2)cc1 | 16.1
O=C(CSCc1c(Cl)cccc1Cl)Nc1ccccc1C(=O)N1CCOCC1 | 6.94
CCOC(=O)c1sc(N)c(C(=O)Nc2ccccc2OC)c1C | 25.6

Compound | inhibition [%]
Cc1ccccc1-n1nnnc1SCC(=O)Nc1ccc(S(=O)(=O)N2CCCC2)cc1 | -7.07
Nc1ccc(-c2nc3ccc([N+](=O)[O-])cc3[nH]2)cc1 | 1.62
COc1ccc2nc(-c3ccc(N)cc3)[nH]c2c1 | 25.1
CC1CCN(C(=O)COC(=O)CSc2ccc(C(N)=O)cc2[N+](=O)[O-])CC1 | 18.6
O=C1CCCN1CCNC(=S)Nc1ccccc1 | 1.29
O=C1CCCN1CCCNC(=S)Nc1ccccc1 | 14.1
COCCOC(=O)C1=C(C)NC(=O)NC1c1ccco1 (stereo not drawn) | 13
Cc1ccc(NC(=O)C(=O)C2C(=O)Nc3ccccc32)cc1 (stereo not drawn) | 6.13
O=C(Nc1ccc(F)cc1)C(=O)C1C(=O)Nc2ccccc21 (stereo not drawn) | 16.2
COc1ccc(CC(=O)NCC(=O)N/N=C/c2sccc2C)cc1 | 26.5
Cc1ccc(S(=O)(=O)N2CCN(CC(=O)N/N=C\c3ccc(Cl)c([N+](=O)[O-])c3)CC2)cc1 | 19.6
O=S(=O)(c1ccc(NC(=S)N/N=C/c2ccc(N3CCOCC3)cc2)cc1)N1CCOCC1 | 22.6
Cc1ccc(S(=O)(=O)N2CCN(CC(=O)N/N=C\c3ccncc3)CC2)cc1 | 22
N#Cc1ccc(/C=N/NC(=S)Nc2ccc(S(=O)(=O)N3CCOCC3)cc2)cc1 | 15.2
CCCCN(C(=O)NC(=O)Nc1ccccc1C)S(C)(=O)=O | 12
COc1ccc(N2C(=O)CSC2c2cccc(F)c2)cc1 (stereo not drawn) | 9.83
CC1CC(C)(C)NC(=S)N1CCCC(=O)N1CCN(c2ccc(F)cc2)CC1 (stereo not drawn) | 7.98
CCOc1cc2c(cc1OCC)C(c1ccccc1OC)OC(=O)C2 (stereo not drawn) | 2.26
COc1cc(/C=N\Nc2nc3ccccc3[nH]2)cc(OC)c1OC | 22.4
COc1cc(/C=N\Nc2nc3ccccc3o2)cc(OC)c1OC | 12.1
Cc1ccc(/C=N/Nc2nc3ccccc3[nH]2)s1 | 18.3
COc1ccc(/C=N/Nc2nc3ccccc3o2)cc1O | 28.6
COc1ccc(/C=N/Nc2nc3ccccc3[nH]2)cc1OC | 26.4
C(=N\Nc1nc2ccccc2[nH]1)/c1ccccc1 | 24.9
